Mtb FBA inh – Mtb FBA enzyme inhibitors, primary screen, biochemical, fluorescence, strain H37Rv; Fructose-bisphosphate aldolase (Mycobacterium tuberculosis (strain ATCC 25618 / H37Rv)), …; purified M. tuberculosis FBA, fluorescence read-out; inhibition, % at 1 µM; hit rate 2.3% among 360,000; in the data active means inhibition above about 27%
Target sequence (P9WQA3 whole entry, looked up): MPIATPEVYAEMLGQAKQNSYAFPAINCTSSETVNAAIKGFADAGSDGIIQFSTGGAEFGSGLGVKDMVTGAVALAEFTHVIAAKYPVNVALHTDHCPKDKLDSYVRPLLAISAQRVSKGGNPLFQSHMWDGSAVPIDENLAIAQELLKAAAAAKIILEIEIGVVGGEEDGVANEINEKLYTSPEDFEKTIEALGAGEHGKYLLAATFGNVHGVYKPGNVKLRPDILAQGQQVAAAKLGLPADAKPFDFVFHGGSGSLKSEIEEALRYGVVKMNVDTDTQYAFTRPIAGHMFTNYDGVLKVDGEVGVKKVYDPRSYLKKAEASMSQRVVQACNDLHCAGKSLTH
Anthrax LF inh2 – Bacillus anthracis LF protease inhibitors, primary screen, biochemical, multiplex microsphere, MLPCN library | hit rate 0.12% among 360,000 | inhibition, % at 10 µM | multiplex microsphere protease cleavage assay | Lethal factor (Bacillus anthracis), P15917 | AID 588501, 2011
BoNT F protease – BoNT/F light chain protease inhibitors, primary screen, biochemical, flow cytometry, MLPCN library | Botulinum neurotoxin type F light chain protease (Clostridium botulinum) | Multiplex microsphere protease cleavage assay | inhibition, % at 10 µM | hit rate 0.22% among 360,000 | AID 588497, 2011; in the data active means inhibition above about 35%, passing the limit was not always enough; inconclusive means no clear call, values can overlap the other calls
BoNT A protease – BoNT/A light chain protease inhibitors, primary screen, biochemical, flow cytometry, MLPCN library; hit rate 0.17% among 360,000; Botulinum neurotoxin type A light chain protease (Clostridium botulinum A str. ATCC 3502); AID 588499, 2011; inhibition, % at 10 µM; multiplex microsphere protease substrate cleavage
Bead autofluor – counter-screen for toxin protease inhibitors: compound fluorescence; compound autofluorescence counterscreen, microsphere flow cytometry; hits give high values; fluorescence intensity (concentration not given with the values); hit rate 3.1% among 360,000; AID 624483; in the data active means fluorescence intensity above about 16000; inconclusive means no clear call, values can overlap the other calls
GDH-TPI inh – GDH-TPI coupling enzyme inhibitors, primary screen, artefact control for M. tuberculosis FBA inhibitor project, biochemical, absorbance, full deck | GDH-TPI coupled enzyme counterscreen, NADH absorbance | inhibition, % at 4.8 µM | hit rate 1.2% among 360,000 | AID 588335, 2011; in the data active means inhibition above about 30%
Numbers stand for hits; . = inactive; ? = inconclusive; / = no result given; + = active, no number. In the library only some 6.7% were active in any assay of this set; here they are far more common. Unless noted, no stated cut-off is given here; in the data, active means inhibition above about 30%; inconclusive means no clear call, values can overlap the other calls; inactive means below that.

SMILES	Mtb FBA inh	Anthrax LF inh2	BoNT F protease	BoNT A protease	Bead autofluor	GDH-TPI inh
O=[N+]([O-])c1ccc2nccn2c1	.	.	.	.	24475	.
O=C(NCC1CCCCC1)c1ccc(Cl)c(S(=O)(=O)N2CCOCC2)c1	.	.	.	.	.	.
CC(=O)c1c(C(C)=O)c(C)n(NC(=O)c2ccccc2O)c1C	.	.	.	?	20975	.
COc1ccc(OCC#CCN2CCNCC2)cc1	.	.	.	.	.	.
CN1CCc2c1nc1ccccc1c2NC(=O)CN1CCCC1	.	.	.	.	.	.
COc1cc2c(cc1OC)C1=NC(=O)CN1C(SCc1ccccc1C)=N2	27.3	.	.	.	.	.
C/C(=C\C(=O)Nc1nccs1)c1ccccc1	.	.	.	?	17209	.
O=C(NCc1ccccc1Cl)C1CCN(S(=O)(=O)N2CCCCCC2)CC1	.	.	.	.	17397	.
O=C(O)COc1ccccc1C=NNC(=O)c1ccc(NS(=O)(=O)c2cccs2)cc1	.	.	.	.	.	.
COc1ccccc1-c1cc(C(=O)Nc2ccc(F)cc2F)no1	.	.	.	.	20081	.
COC(=O)c1c(NC(=O)COC(=O)c2ccc(Cl)nc2)sc(C)c1C	.	.	.	.	.	.
Oc1ccc(/C=N/N=C/c2ccc(O)c(O)c2)cc1O	.	.	.	.	.	43.1
O=C(/C=C/c1ccc(Br)cc1)NC1CCCCCC1	.	.	.	.	21525	.
C=CCNc1nc(N(c2ccccc2)c2ccccc2)nc(-n2ccnc2)n1	.	.	.	.	20613	.
c1ccc2[nH]c(-c3ccc4c(c3)OCO4)nc2c1	.	.	.	.	.	.
COc1ccc(CNC(=O)C2C3C=CC4(CN(Cc5cccnc5)C(=O)C24)O3)cc1 (stereo unspecified)	.	.	.	.	.	.
COc1ccccc1/C=C/C=C1N=C(/C=C/c2ccc(Cl)cc2)OC/1=O	.	.	.	.	.	.
CCOc1ccc(-c2nc(C#N)c(NCC3CCCO3)o2)cc1 (stereo unspecified)	177.2	?	.	?	?	.
Cc1ccc(SCc2c(C(=O)N/N=C/c3ccc(C)o3)nnn2-c2nonc2N)cc1	.	.	.	.	.	38.9
O=C(CCCCCn1c(=S)[nH]c2ccc(N3CCOCC3)cc2c1=O)NCc1ccc(Cl)cc1	.	.	.	.	.	.
Cc1ccc(-n2c(O)c(/C=N/N3CCOCC3)c(=O)[nH]c2=S)cc1	.	.	.	.	.	.
CN1CCN(S(=O)(=O)c2ccc(-c3ccccc3)cc2)CC1	.	.	.	.	22073	.
COCCn1c(=O)[nH]c(=O)c2c(C(F)(F)F)cc(-c3cccs3)nc21	+	.	.	.	.	.
COc1ccc(-c2cccc(NC(=O)c3ccco3)c2)nn1	.	.	.	.	.	.
COC(=O)C1CCN(Cc2cc(=O)oc3cc(OC)ccc23)CC1	.	.	.	.	.	.
SMILES	Mtb FBA inh	Anthrax LF inh2	BoNT F protease	BoNT A protease	Bead autofluor	GDH-TPI inh
O=C1CC(c2ccc3c(c2)OCO3)c2cc3c(cc2N1)OCO3 (stereo unspecified)	.	.	.	.	.	.
CCc1ccc(NC(=O)CC2C(=O)Nc3c2c(=O)n(C)c(=O)n3C)cc1 (stereo unspecified)	.	.	.	.	22007	.
CCC(C)N(CC(=O)NCc1ccc(OC)cc1)C(=O)c1csnn1 (stereo unspecified)	.	.	.	?	16830	.
CC(=O)NC(Cc1ccccc1)C(=O)N1CCN(C(=O)c2cccs2)CC1 (stereo unspecified)	.	.	.	.	16669	.
COc1ccccc1-c1ccc(=O)n(CC(=O)NC(C)(C)C)n1	.	.	.	?	16772	.
CCCCC(=NCCO)C1=C(O)C(C(=O)OC)C(C)(C)CC1=O (stereo unspecified)	.	.	.	.	.	.
CN(C)c1ccc(CNn2cnnc2SCc2ccccc2F)cc1	.	.	.	.	19034	.
Nc1ncnc2c1ccn2[C@H]1CN(Cc2ccc(Cl)cc2)C[C@@H](CO)O1	.	.	.	.	.	.
O=C1C2C3C=CC(C3)C2C(=O)N1Cc1ccccc1 (stereo unspecified)	.	.	.	.	.	.
CCCS(=O)(=O)c1nc(S(=O)(=O)c2ccc(C)cc2)c(N2CCc3ccccc3C2)s1	.	.	.	.	.	.
CCCCn1c(N)c(N(CCOC)C(=O)CN2C(=O)NC3(CC(C)CC(C)(C)C3)C2=O)c(=O)[nH]c1=O (stereo unspecified)	.	.	.	.	.	.
COCCN(C(=O)c1csnn1)C(C(=O)NC1CCCCC1)c1cccs1 (stereo unspecified)	.	.	.	.	.	.
Cc1[nH]n(-c2ccc([N+](=O)[O-])cc2)c(=O)c1C=NCCc1c(C)[nH]c2ccccc12	.	.	.	.	.	30.7
O=C(CCc1ccc(S(=O)(=O)NCCc2ccccc2)cc1)N1CCN(Cc2ccc3c(c2)OCO3)CC1	.	.	.	.	21187	.
Oc1cc(NCc2cccnc2)ccc1-c1nc2ccccc2o1	.	.	.	.	.	64
Cc1cc(Nc2ncc(Cl)cc2Cl)n(-c2ccccc2)n1	.	.	.	.	.	.
O=C(CCN1CCN(CCO)CC1)Nc1ccc(F)c(F)c1	.	.	.	.	.	.
N#Cc1ccc2c(c1)nc1ccccn12	+	.	.	.	.	.
CC(C)c1cc(CN2CCN(Cc3ccc(F)c(F)c3)C(CCO)C2)[nH]n1 (stereo unspecified)	.	.	.	.	.	.
COc1ccc(C2CC(c3ccccc3)=NN2c2ccccc2)c(C(=O)O)c1OC (stereo unspecified)	197	.	.	.	.	.
Cc1cc(NC(=O)CSc2nc3sc4c(c3c(=O)n2C)CCCC4)no1	.	.	.	.	17695	.
Cc1cc2oc(=O)c3c(c2cc1OCc1nn[nH]n1)CCCC3	.	.	.	.	.	.
CCOc1ccc(N2C(=O)CC(N(Cc3ccco3)C(C)=O)C2=O)cc1 (stereo unspecified)	.	.	.	.	.	.
CCOC(=O)C1=C(C(F)(F)F)Nc2ncnn2C1c1cc(OC)c(OC)cc1OC (stereo unspecified)	.	.	.	.	.	.
COc1cc(NC(=O)c2ccco2)c(OC)cc1NC(=O)CSc1nnc(-c2cccs2)n1C	.	.	.	.	22652	.
